Only a selection was taken, and hits are over-represented in it overall.
PRC2 inh: EZH2/PRC2 methyltransferase inhibitors, primary screen, biochemical, DELFIA time-resolved fluorescence, single point | Histone-lysine N-methyltransferase EZH2 (Homo sapiens), Q15910 | PRC2 H3K27 methylation, DELFIA TRF, 1 h | inhibition, % at 12.5 µM | 0.35% of 57,000 active | AID 651548, 2012;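 active = mean inhibition of replicates at least 50% and every single replicate also reaching 50%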;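 note: dimethyl H3K27 on biotinylated H3 21-44 peptide detected by antibody; plate controls were median neutral control wells for no effect and median positive control wells for full effect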
Target sequence (Q15910 whole entry, looked up): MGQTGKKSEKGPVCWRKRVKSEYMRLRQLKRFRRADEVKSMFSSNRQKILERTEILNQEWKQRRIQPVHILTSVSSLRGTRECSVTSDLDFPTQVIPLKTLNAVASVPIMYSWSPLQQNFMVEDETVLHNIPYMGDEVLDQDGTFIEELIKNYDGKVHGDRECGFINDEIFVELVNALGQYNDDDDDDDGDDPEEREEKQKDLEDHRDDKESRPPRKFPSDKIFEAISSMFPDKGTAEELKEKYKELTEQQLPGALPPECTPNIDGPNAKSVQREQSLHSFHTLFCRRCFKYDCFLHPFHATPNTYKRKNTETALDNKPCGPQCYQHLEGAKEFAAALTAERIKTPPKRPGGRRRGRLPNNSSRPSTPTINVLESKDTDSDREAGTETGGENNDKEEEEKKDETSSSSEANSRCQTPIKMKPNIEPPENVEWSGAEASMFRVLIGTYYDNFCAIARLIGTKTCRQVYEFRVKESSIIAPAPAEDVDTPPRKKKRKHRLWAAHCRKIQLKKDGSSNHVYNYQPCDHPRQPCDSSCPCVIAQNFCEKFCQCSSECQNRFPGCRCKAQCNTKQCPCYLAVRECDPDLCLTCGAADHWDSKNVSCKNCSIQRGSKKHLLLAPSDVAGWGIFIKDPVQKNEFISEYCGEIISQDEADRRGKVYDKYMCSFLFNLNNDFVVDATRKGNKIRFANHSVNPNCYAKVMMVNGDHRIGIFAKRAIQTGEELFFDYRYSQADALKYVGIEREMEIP
Numbers without * were called inactive.

SMILES | PRC2 inh
C[C@@H]1CN([C@@H](C)CO)C(=O)Cc2cc(N(C)C)ccc2O[C@H]1CN(C)C(=O)Nc1ccccc1 | 8.8
O=C(O)c1c(Sc2ccccc2)c2cc(Cl)ccc2n1Cc1ccc(Cl)cc1 | 63.9*
C[C@H](CO)N1C[C@H](C)[C@H](CN(C)C(=O)Nc2cccc3ccccc23)Oc2c(NS(=O)(=O)c3ccccc3)cccc2C1=O | -5.5
CO[C@H]1CN(C)C(=O)c2ccc(NC(C)=O)cc2OC[C@@H](C)NC[C@@H]1C | 2.4
COc1ccc([Si](C)(C)[C@@H]2[C@@H](CCO)O[C@]3(C(=O)N(Cc4ccc(NC(C)=O)cc4)c4ccccc43)[C@H]2C)cc1 | 20.4
CC(=O)c1cc(C)c(O)c(COC2OC(CO)C(O)C(O)C2O)c1O (stereo not given) | 17.8
O=C(NO)c1cccc(C(=O)N/N=C/c2cc(Br)cc(Br)c2O)c1 | -26.7
CS(=O)(=O)N(CC(=O)Nc1ccc(Cl)c(Cl)c1)c1ccc(Br)cc1 | 54.6*
Cc1cc(C)nc(NS(=O)(=O)c2ccc(Nc3nc(-c4ccc(F)cc4)cs3)cc2)n1 | 58.2*
O=C(OCc1nc2ccccc2s1)c1ccco1 | -0.7
COC(=O)c1ccccc1NC(=O)CN1CCN(C)CC1 | 1.5
Cc1ccc(-c2ccc3c(c2)O[C@H](CN(C)Cc2ccc(C(=O)O)cc2)[C@@H](C)CN([C@@H](C)CO)S3(=O)=O)cc1 | 44.2
CC1(C)COC(CCC/C=N/NC(=O)CCCCCC(=O)NO)OC1 | -49.2
CCn1c(SCC(=O)Nc2ccc(C(C)=O)cc2)nnc1-c1cc(Br)ccc1O | -0.8
O[C@]12CO[C@H](c3ccc4c(c3)OCO4)[C@H]1CO[C@@H]2c1ccc2c(c1)OCO2 | 11.7
Cc1noc(C)c1S(=O)(=O)Nc1ccc2c(c1)C(=O)N([C@H](C)CO)C[C@@H](C)[C@H](CN(C)Cc1ccccc1)O2 | 3.5
O=C1C(=O)N(CCCn2ccnc2)C(c2ccccc2)C1C(=O)c1cccs1 (stereo not given) | -10.0
C[C@@H]1O[C@@H](O[C@H]2[C@@H]3C=CO[C@@H](O[C@@H]4O[C@H](CO)[C@@H](O)[C@H](O)[C@H]4O)[C@@H]3[C@@]3(CO)O[C@@H]23)[C@H](OC(=O)/C=C/c2ccc(O)c(O)c2)[C@H](O)[C@H]1O | 17.5
COC(=O)C1=CO[C@@H](O[C@@H]2O[C@H](CO)[C@@H](O)[C@H](O)[C@H]2O)[C@H]2[C@@H]1[C@H](OC(=O)/C=C/c1ccc(O)cc1)C[C@]2(C)OC(C)=O | 3.4
O=C(O)CCC(=O)Nc1ccc(Br)c2cccnc12 | -2.0
Cc1cc(C)nc(NS(=O)(=O)c2ccc(NC(=O)c3ccc(-c4ccccc4)cc3)cc2)n1 | 55.7*
N#Cc1ccc(NC(=O)CSc2ccc([N+](=O)[O-])cn2)cc1 | 7.7
CO[C@@H]1CN(C)C(=O)c2cc(NC(=O)C3CC3)ccc2OC[C@@H](C)NC[C@@H]1C | -9.1
Cc1ccc(-c2ccc3c(c2)O[C@H](CN(C)C(=O)C2CCCCC2)[C@H](C)CN([C@H](C)CO)S3(=O)=O)cc1 | -15.2
N#C[C@@H](O[C@@H]1O[C@H](CO)[C@@H](O)[C@H](O)[C@H]1O[C@@H]1O[C@H](CO)[C@@H](O)[C@H](O)[C@H]1O)c1ccccc1 | -11.0
SMILES | PRC2 inh
O=C(/C=C/c1ccc(O)c(O)c1)OCCc1ccccc1 | 14.7
O=C(C[C@H]1C[C@@H]2c3cc(NC(=O)C4CCOCC4)ccc3O[C@@H]2[C@H](CO)O1)NCC(F)(F)F | -13.6
COc1ccc(C(=O)On2c(-c3ccccc3)cc3ccccc32)cc1 | -142.3
COCC(=O)Nc1ccc2c(c1)[C@@H]1C[C@@H](CC(=O)N(C)C)O[C@@H](CO)[C@@H]1O2 | 2.5
N#CCCN(Cc1ccccc1)C(=O)c1ccccc1[N+](=O)[O-] | 8.0
O=C(CCCCC(=O)N/N=C/c1ccc(O)c(O)c1O)NO | 76.0*
O=C(NO)c1cccc(C(=O)N/N=C/c2ccc(O)c3ccccc23)c1 | -3.2
Cc1cc(OCC(=O)Nc2cccc3ncccc23)ccc1Cl | 1.8
CCn1c(SCC(=O)Nc2ccc(F)c(Cl)c2)nnc1-c1cccc(C)c1 | 1.3
COc1ccc([Si](C)(C)[C@@H]2[C@@H](CCO)O[C@]3(C(=O)N(C)c4c(Br)cc(C)cc43)[C@H]2C)cc1 | 51.6*
C[C@@H]1CCCCO[C@H](CN(C)Cc2ccncc2)[C@@H](C)CN([C@@H](C)CO)C(=O)c2cc(NC(=O)c3ccccc3)ccc2O1 | 8.5
CSc1cccc(NC(=O)CSc2ncn(-c3ccccc3)n2)c1 | 19.1
C[C@@H]1CN([C@H](C)CO)S(=O)(=O)c2ccc(/C=C/c3ccccc3)cc2O[C@H]1CN(C)Cc1ccccc1 | 10.2
O=C(O)CC(CCc1ccccc1)OC1OC(CO)C(O)C(O)C1O (stereo not given) | 97.8*
CNC[C@H]1OCCCC[C@@H](C)Oc2ccc(NS(=O)(=O)c3ccc(C)cc3)cc2C(=O)N([C@H](C)CO)C[C@H]1C | -3.3
CC(=O)N(C)c1ccc(OCC(O)Cn2c3ccc(Cl)cc3c3cc(Cl)ccc32)cc1 (stereo not given) | 4.2
O=C(CCCCC(=O)N/N=C/c1ccc(-c2cccc(Cl)c2)o1)NO | -1.3
O=c1c(-c2ccc(O)cc2)coc2cc(OC3OC(CO)C(O)C(O)C3O)cc(O)c12 (stereo not given) | 8.5
N#CC(OC1OC(COC2OCC(OC(=O)/C=C/c3ccc(OC4OC(CO)C(O)C(O)C4O)cc3)C(O)C2O)C(O)C(O)C1O)c1ccccc1 (stereo not given) | 90.4*
C[C@H](CO)N1C[C@H](C)[C@H](CN(C)Cc2ccncc2)Oc2ncc(C#Cc3ccncc3)cc2C1=O | 1.7
CC(C)NC(=O)N(C)C[C@H]1Oc2c(NC(=O)C3CC3)cccc2C(=O)N([C@H](C)CO)C[C@H]1C | -0.4
COC(=O)c1cc(NC(=O)COc2c(C)cc(Cl)cc2Cl)cc(C(=O)OC)c1 | 7.6
